Measured values as given in PubChem BioAssay (Tox21).
Records with an inconclusive call do not appear. Where a call stands in place of a potency, no number is given. Activity calls are given as the source filed them. Calls come from the whole dose curve; as a rule, active = well fitted cell-killing curve with a large enough effect in the repeat runs; inconclusive = weak or mixed curves, or effect the other way; inactive = no such curve, though single readings can be large or run the other way.

Test: qHTS assay to identify small molecule antagonists of the glucocorticoid receptor (GR) signaling pathway - cell viability counter screen (AID 720693); note: nearly all actives have a fitted effect of over 55% in size
Conditions: GR-bla HeLa viability, CellTiter-Glo luminescence, 18 h, with 5 nM dexamethasone present; series mostly up to 58.5 µM

| Structure (SMILES) | Potency |
| --- | --- |
| O=S(=O)(c1ccccc1)c1ccc(Cl)cc1 | inactive |
| CCCCC(CC)CNCC(CC)CCCC (configuration not stated) | inactive |
| CNCCCC1c2ccccc2C=Cc2ccccc21 | inactive |
| C1COCO1 | inactive |
| OC(CCCN1CCCCC1)(c1ccccc1)c1ccccc1 | inactive |
| CCCc1c(OCCCOc2ccc(OCC(=O)O)cc2)ccc(C(C)=O)c1O | inactive |
| COc1ccc(C(=O)c2cccc(O)c2)c(OC)c1 | inactive |
| Fc1ccccc1[C@@H](F)COC1CCC(Nc2ncnc3[nH]ncc23)CC1 (some centres not stated) | inactive |
| O=C(CCCCCCCCC#CI)Oc1ccccc1 | inactive |
| CCCCCCCCCCCCCCCCBr | inactive |
| O=C1NCCN1 | inactive |
| CC(=O)Nc1ccc(N)cc1 | inactive |
| CCC(C)(C)C1CCC(O)CC1 (configuration not stated) | inactive |
| Cc1ccc(/C=N/n2c(-c3ccccc3)csc2=S)cc1 | inactive |
| CNC(=O)N(c1ccccc1)c1ccccc1 | inactive |
| Cc1cc(O)c2c(O)c3c(O)cccc3cc2c1 | inactive |
| CC(CCc1ccc2c(c1)OCO2)NN (configuration not stated) | inactive |
| Cc1cc(O)c(C(C)C)cc1Cl | inactive |
| COC(=O)[C@@H]1CC2=CC(=O)CC[C@]2(C)[C@@]23O[C@@H]2C[C@@]2(C)[C@@H](CC[C@@]24CCC(=O)O4)[C@H]13 | inactive |

| Structure (SMILES) | Potency |
| --- | --- |
| CCCCCCCCCCOS(=O)(=O)O | inactive |
| C[C@@H]1C[C@H]2[C@@H]3CCC4=CC(=O)C=C[C@]4(C)[C@@]3(F)[C@@H](O)C[C@]2(C)[C@H]1C(=O)CO | inactive |
| CO[C@H]1C=CO[C@@]2(C)Oc3c(C)c(O)c4c(O)c(c5c(c4c3C2=O)=NC2(CCN(CC(C)C)CC2)N=5)NC(=O)/C(C)=C\C=C/[C@H](C)[C@H](O)[C@@H](C)[C@@H](O)[C@@H](C)[C@H](OC(C)=O)[C@@H]1C | inactive |
| O=C(O)c1snc(Cl)c1Cl | inactive |
| CN(C)C(=O)Nc1ccc(Oc2ccc(Cl)cc2)cc1 | inactive |
| Cc1ccnc2ccccc12 | inactive |
| OCCSc1ccccc1 | inactive |
| CO[Si](C)(OC)OC | inactive |
| CC(=O)Oc1ccc(C(=C2CCCCC2)c2ccc(OC(C)=O)cc2)cc1 | inactive |
| CCCCCCOC(=O)CCCCCCCC(=O)OCCCCCC | inactive |
| O=C(O)c1cccc(O)c1 | inactive |
| CC(=O)Oc1ccc2c(c1)CC[C@@H]1[C@@H]2CC[C@]2(C)[C@@H](O)CC[C@@H]12 | inactive |
| c1cc[c]([Bi]([c]2ccccc2)[c]2ccccc2)cc1 | inactive |
| C=CC(=O)NCOCC(C)C | inactive |
| CCC(C)(O)CCC=C(C)C (configuration not stated) | inactive |
| COC(OC)(C(=O)c1ccccc1)c1ccccc1 | inactive |
| Cc1oncc1C(=O)Nc1ccc(C(F)(F)F)cc1 | inactive |
| CC1(C)C(=O)N(Br)C(=O)N1Cl | inactive |
